# Test results reported in PubChem BioAssay.
# Activity calls are given as the source filed them.
# What was measured:
# [1] = test system: Human papillomavirus type 1a protein E7 (residues 44-93); assay: small molecules binding HPV E7 44-93 – biochemical, small-molecule microarray, residues 44-93, 635 nm fluorescence, primary screen (AID 1108); details: fluorescence 635 nm, higher = more signal;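 further: E7 fragment applied at 1 µg/mL in TBST for 1 h at 4 C; score combines spot fluorescence with its signal to noise ratio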
# [2] = hepatitis C replication reporter changes, two-sided – Huh7 cells, luciferase reporter, HCV replication inhibitor project, primary screen (AID 1109); details: Huh7 HCV replicon luciferase reporter, 48 h; higher = more signal;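 further: huh7 hepatoma cells harbouring a luciferase neomycin HCV replicon reporter; luciferase luminescence as measure of HCV replicon replication; test concentration not given here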
# [3] = target: Left-right determination factor 2 (Homo sapiens) (UniProt O00292); assay: small molecules binding LEFTY2 protein – biochemical, small-molecule microarray, 635 nm fluorescence scan, primary screen (AID 1110); details: higher = more signal
# [4] = target: Calmodulin-1 (Homo sapiens) (UniProt P0DP23); assay: small molecules binding calmodulin-1 with EGTA – biochemical, small-molecule microarray, Cy5-labelled CALM1, profiling panel (AID 1111); details: Cy5-CALM1 binding fluorescence, higher = more signal;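 further: labelled calmodulin applied in Tris saline Tween buffer holding calcium plus EGTA and DTT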
# [5] = target: Calmodulin-1 (Homo sapiens) (UniProt P0DP23); assay: small molecules binding Ca-loaded calmodulin-1 – biochemical, small-molecule microarray, Cy5-labelled CALM1, plus calcium, artefact control for SMM control-protein annotation, profiling panel (AID 1112); details: Cy5-CALM1 binding fluorescence, higher = more signal;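 further: score merges spot fluorescence with signal to noise from triplicate slides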
# [6] = probe aWnt5a binding to arrayed compounds – biochemical, biotinylated probe, 635/667 nm fluorescence, primary screen (AID 1113); details: small-molecule microarray, higher = more signal;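 further: score merges 667 nm fluorescence intensity with signal-to-noise per printed feature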
# [7] = probe aShh binding to arrayed compounds – biochemical, biotinylated probe, 635/667 nm fluorescence, primary screen (AID 1114); details: small-molecule microarray, higher = more signal;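 further: probe is biotin-labelled aShh protein from a stem cell growth factor screen; measures binding of labelled protein to compounds printed on the slide; score merges feature fluorescence at 667 nm with signal-to-noise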
# [8] = probe aNog binding to arrayed compounds – biochemical, biotinylated probe, 635/667 nm fluorescence, primary screen (AID 1115); details: small-molecule microarray, higher = more signal;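 further: probe is biotinylated aNog protein used at 0.15 µg/mL for 1 h at 4 C; z-score combines 667 nm fluorescence of each spot with its signal to noise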
# [9] = target: Torsin-1A-interacting protein 1 (Homo sapiens) (UniProt Q5JTV8); assay: compound microarray binding of lysate hLAP1 – cell lysate, small-molecule microarray, COS7 lysate, 635/667 nm fluorescence, primary screen (AID 1116); details: 635 nm fluorescence, higher = more signal
# [10] = target: Alpha-bungarotoxin (Bungarus multicinctus) (UniProt P60615); assay: compounds binding labelled alpha-BTX control protein – biochemical, small-molecule microarray, Alexa647 label, 635/667 nm fluorescence, artefact control for SMM control protein annotation, profiling panel (AID 1117); details: alpha-BTX-A647 binding fluorescence, higher = more signal
# Albumin (Bos taurus) = Albumin (Bos taurus) (UniProt P02769); assay: compounds binding labelled BSA control protein – biochemical, small-molecule microarray, Alexa647 label, 635/667 nm fluorescence, artefact control for SMM control protein annotation, profiling panel (AID 1118); details: BSA-A647 binding, fluorescence 635 nm, higher = more signal;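 further: score merges 667 nm emission intensity and signal-to-noise per printed compound spot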
# [11] = probe aXIP binding to arrayed compounds – biochemical, NeuroSMM set, 635/667 nm fluorescence, primary screen (AID 1119); details: small-molecule microarray, higher = more signal, called active from +8 up or from −8 down;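 further: probe is the protein aXip251-270 applied at 1 µg/mL to compound-printed slides; binding of probe to printed compounds measured as 667 nm fluorescence plus signal to noise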
# [12] = probe aNOTCH3 binding on compound microarray – biochemical, small-molecule microarray, 635/667 nm fluorescence, primary screen (AID 1120); details: higher = more signal;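 further: probe is a biotin-tagged antibody raised against NOTCH3 rather than NOTCH3 protein; score merges spot fluorescence near 667 nm with spot signal to noise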
# [13] = probe aNOTCH2 binding on compound microarray – biochemical, small-molecule microarray, 635/667 nm fluorescence, primary screen (AID 1121); details: higher = more signal;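 further: score merges feature fluorescence read at 667 nm with its signal to noise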
# [14] = target: Carbonic anhydrase 2 (Homo sapiens) (UniProt P00918); assay: compounds binding carbonic anhydrase 2 – biochemical, small-molecule microarray, Alexa647-labelled CAII, profiling panel (AID 1122); details: CAII-A647 binding fluorescence, higher = more signal
# [15] = COS7 lysate on small-molecule microarray, probe aHis, 635 nm (AID 1123); details: COS7 cell lysate, fluorescence, higher = more signal;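 further: z-score combines 667nm fluorescence intensity with signal-to-noise per printed compound spot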
# [16] = probe aLAP1 signal on lysate-treated microarray – cell lysate, small-molecule microarray, COS7 lysate, primary screen (AID 1124); details: probe aLAP1, fluorescence, higher = more signal;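 further: lysate comes from COS7 cells expressing LAP1 and is applied at 0.3 µg/mL; score merges spot fluorescence near 667 nm with signal-to-noise over triplicate slides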
# Sam68 (KHDRBS1) = assay: compounds binding KHDRBS1 protein – biochemical, small-molecule microarray, 635 nm fluorescence, primary screen (AID 1125); details: higher = more signal;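 further: score merges 667 nm channel intensity with signal to noise over triplicate slides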
# [17] = test system: Chordin-like protein 2 (CHRDL2); assay: compounds binding chordin-like 2 – biochemical, small-molecule microarray, 635 nm fluorescence, primary screen (AID 1126); details: fluorescence 635 nm, higher = more signal;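 further: printed compound slides probed with Chrdl2 protein at 4 µg/mL for 1 h at 4 C; score merges 667 nm emission intensity with signal to noise over three replicate slides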
# [18] = target: Concanavalin-A (Canavalia ensiformis) (UniProt P02866); assay: compounds binding concanavalin A lectin – biochemical, small-molecule microarray, Alexa647 label, 635 nm, artefact control for SMM control protein annotation, primary screen (AID 1127); details: ConA-A647 binding fluorescence, higher = more signal;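 further: z combines 667 nm emission intensity with signal-to-noise across three replicate slides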
# Chain of Concanavalin-A (Canavalia ensiformis) (P02866 whole entry, looked up): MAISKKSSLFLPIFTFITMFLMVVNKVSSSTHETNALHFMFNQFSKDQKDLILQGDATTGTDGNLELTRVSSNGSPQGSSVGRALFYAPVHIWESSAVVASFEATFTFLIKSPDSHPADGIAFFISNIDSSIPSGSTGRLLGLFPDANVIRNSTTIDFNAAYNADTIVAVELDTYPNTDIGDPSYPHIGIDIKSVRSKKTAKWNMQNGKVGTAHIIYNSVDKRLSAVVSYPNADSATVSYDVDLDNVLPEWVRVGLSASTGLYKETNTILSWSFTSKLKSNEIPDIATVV
# Chain of Torsin-1A-interacting protein 1 (Homo sapiens) (Q5JTV8 whole entry, looked up): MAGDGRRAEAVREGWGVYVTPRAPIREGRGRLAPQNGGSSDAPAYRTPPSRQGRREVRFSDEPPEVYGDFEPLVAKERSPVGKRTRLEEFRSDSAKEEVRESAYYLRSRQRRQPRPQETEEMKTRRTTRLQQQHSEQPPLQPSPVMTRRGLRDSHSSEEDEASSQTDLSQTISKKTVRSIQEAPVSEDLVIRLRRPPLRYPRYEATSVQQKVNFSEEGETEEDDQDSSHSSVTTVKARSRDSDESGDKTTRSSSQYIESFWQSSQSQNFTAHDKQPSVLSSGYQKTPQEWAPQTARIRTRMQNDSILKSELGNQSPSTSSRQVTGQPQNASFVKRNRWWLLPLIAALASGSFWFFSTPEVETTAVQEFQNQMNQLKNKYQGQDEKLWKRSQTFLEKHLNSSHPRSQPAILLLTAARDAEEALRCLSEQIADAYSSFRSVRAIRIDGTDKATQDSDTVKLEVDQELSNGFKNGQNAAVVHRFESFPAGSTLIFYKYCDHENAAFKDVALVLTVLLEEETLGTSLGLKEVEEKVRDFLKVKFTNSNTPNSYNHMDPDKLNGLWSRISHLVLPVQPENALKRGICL
# Chain of Left-right determination factor 2 (Homo sapiens) (O00292 whole entry, looked up): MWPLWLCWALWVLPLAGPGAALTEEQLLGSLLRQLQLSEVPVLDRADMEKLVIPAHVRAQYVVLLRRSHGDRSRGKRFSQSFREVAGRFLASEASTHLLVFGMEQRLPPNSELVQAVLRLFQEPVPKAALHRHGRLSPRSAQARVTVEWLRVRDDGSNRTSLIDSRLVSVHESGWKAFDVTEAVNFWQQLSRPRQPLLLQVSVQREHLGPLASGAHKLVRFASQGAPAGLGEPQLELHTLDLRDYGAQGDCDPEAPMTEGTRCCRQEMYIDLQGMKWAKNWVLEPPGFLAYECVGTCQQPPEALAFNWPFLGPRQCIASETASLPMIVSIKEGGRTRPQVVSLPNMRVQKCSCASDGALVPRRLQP
# Chain of Alpha-bungarotoxin (Bungarus multicinctus) (P60615 whole entry, looked up): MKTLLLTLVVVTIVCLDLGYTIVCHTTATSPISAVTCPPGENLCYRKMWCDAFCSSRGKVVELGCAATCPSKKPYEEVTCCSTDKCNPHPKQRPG
# Chain of Albumin (Bos taurus) (P02769 whole entry, looked up): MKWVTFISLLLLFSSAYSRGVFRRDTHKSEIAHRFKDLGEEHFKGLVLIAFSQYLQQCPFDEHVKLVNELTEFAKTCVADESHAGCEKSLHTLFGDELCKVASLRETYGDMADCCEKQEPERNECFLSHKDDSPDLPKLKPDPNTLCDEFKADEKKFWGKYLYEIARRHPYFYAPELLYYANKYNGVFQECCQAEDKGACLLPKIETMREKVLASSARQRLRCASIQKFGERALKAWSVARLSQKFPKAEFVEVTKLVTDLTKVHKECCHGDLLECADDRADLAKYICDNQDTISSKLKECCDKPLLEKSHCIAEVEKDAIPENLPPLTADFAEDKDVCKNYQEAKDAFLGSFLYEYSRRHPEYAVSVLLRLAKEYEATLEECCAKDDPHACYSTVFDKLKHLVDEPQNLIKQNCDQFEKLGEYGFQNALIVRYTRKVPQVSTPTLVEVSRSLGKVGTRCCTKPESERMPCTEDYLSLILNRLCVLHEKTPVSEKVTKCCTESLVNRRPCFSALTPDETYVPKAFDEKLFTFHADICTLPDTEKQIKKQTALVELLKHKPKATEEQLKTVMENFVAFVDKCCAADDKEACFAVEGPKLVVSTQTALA
Compound,composite z-score [1],z-score [2],composite z-score [3],composite z-score [4],composite z-score [5],composite z-score [6],composite z-score [7],composite z-score [8],composite z-score [9],composite z-score [10],composite z-score (Albumin (Bos taurus)),composite Z-score [11],composite z-score [12],composite z-score [13],composite z-score [14],composite z-score [15],composite z-score [16],composite z-score (Sam68 (KHDRBS1)),composite z-score [17],composite z-score [18]
CCCC=C(CCC)[C@@H](NC(=O)C(C)(C)C)c1ccc(C(=O)OC)cc1,1.32,-1.01,-0.494,1.72,1.43,0.191,0.572,1.98,0.321,1.5,0.991,0.29 (inactive),0.25,0.0199,0.441,2.76,0.103,0.622,-0.91,0.869
CN(C)C(=O)[C@]1(Cc2ccccc2CN=[N+]=[N-])N=C(c2ccc(OCCCO)cc2)O[C@@H]1c1ccccc1,1.47,-3.37,-0.0728,1.56,0.596,0.0337,0.792,1.05,1.39,1.92,0.349,-0.4 (inactive),0.113,-0.0896,0.402,2.06,0.454,1.3,-1.08,1.04
CCOC(=O)C[C@H]1[C@H](OC(=O)c2cc3ccccc3oc2=O)[C@@H](NC(=O)c2ccc3ccccc3n2)c2cc(OCCCO)ccc2N1C(=O)Cc1ccc(OC)cc1,1.23,-1.96,0.735,0.228,-0.653,0.0297,-0.0119,-0.0428,0.726,0.981,0.463,0.35 (inactive),0.127,-0.0878,0.356,0.219,-0.0863,1.22,0.368,1.05
COCCCNC(=O)[C@@H]1c2ccccc2C(=O)N(C(C)C)[C@H]1c1ccc(CO)cc1,-1.72,-0.183,0.0506,0.355,0.254,-0.0828,-0.221,-0.1,0.846,0.886,0.0913,0.0178 (inactive),0.0577,-0.125,0.25,-0.756,-0.366,0.0457,-0.0306,0.856
C=CC[C@]1(C(=O)N2CCOCC2)COC(c2ccc(OCCCO)cc2)=N1,1.53,-0.164,-0.233,1.64,-0.497,-0.0236,0.381,1.11,1.98,2.21,1.08,-0.275 (inactive),0.298,-0.13,0.777,3.27,1.6,1.28,0.191,1.16
